Assay [1] in a line: Her2 expression decrease, cell viability multiplex – SKBR3 breast tumor cells, AlphaScreen, ATP viability, primary screen (AID 461;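 active means Her2 level under about 52% in both replicate screens, with viability over 70% of control, limit read from the data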;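 on Her2 level: lower value means less Her2 protein in the cells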;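 on viability: percent of carrier control wells set as 100% viability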). The conditions noted are these: SKBR3 Her2 protein level, 18-24 h, measured here: SKBR3 viability, ATP luminescence, at 10 µM.
For assay [2], the target named is Receptor tyrosine-protein kinase erbB-2 (Homo sapiens) (UniProt P04626). Described as above. The conditions noted are these: 18-24 h, at 10 µM, stronger effect = lower value.
Assay [3] is described as follows: reduced viability of SK-BR-3 breast cancer cells – cell-based, 24 h, human, pilot screen (AID 572;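 active means viability at or below 10% of carrier control in both of two separate runs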;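 further: compound exposure lasted between 18 and 24 h rather than exactly 24 h; 100% = carrier-treated control wells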). As to conditions: SK-BR-3 viability, CellTiter-Glo luminescence, at 10 µM, stronger effect = lower value.
The nature of assay [4]: HUVEC growth inhibition – cell-based, human, primary screen (AID 575;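 active means viability at or below 30% in both replicate assays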;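 further: 100% = median of untreated cell wells with 0.1% DMSO on each plate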). As to conditions: HUVEC proliferation, CellTiter-Glo luminescence, 72 h; at 10 µM; stronger effect = lower value.
The nature of assay [5]: H69AR cell proliferation blockers – human, duplicate replicates, primary screen (AID 580;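 active means viability at or under a set limit in both replicates, limit being median viability minus 3 SD, cut at about 48% in these data, passing the limit was not always enough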;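 further: 100% = mean luminescence of untreated wells and 0% = no signal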). The conditions noted are these: H69AR lung tumor cells viability, ATP luminescence, 72 h; at 10 µM; stronger effect = lower value.
Assay [6] in a line: MRP1 drug-resistance reversers in H69AR cells – cell-based, doxorubicin co-treatment, pilot screen (AID 601;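 active means viability loss from added drug above about 55%, and viability with drug at most 40%, in both replicates, limit read from the data, passing the limit was not always enough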). The conditions noted are these: CellTiter-Glo, 72 h, at 10 µM; for differential viability (reversal): stronger effect = higher value. Background: ATP-based viability assays read luminescence as a measure of living cells.
A short description of assay [7]: yeast transport mutant growth inhibition pilot in 384-well plates, post-Golgi transport modulator project (AID 636; in the data active means inhibition above about 31%). As to conditions: absorbance 615 nm, about 18 h, stronger effect = higher value.
The nature of assay [8]: growth suppression of yeast trafficking mutant, preliminary HTS, modulators of trafficking downstream of Golgi apparatus project, 1536-format plate, OD 615 nm (AID 637; in the data active means inhibition above about 30%). As to conditions: yeast transport mutant growth, absorbance 615 nm, 18 h; stronger effect = higher value.
Assay [9] can be described thus: S. cerevisiae growth inhibition in permissive medium (OD615), pilot counter-assay for S. cerevisiae lifespan shortening project, permissive growth control (AID 705;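 active means growth inhibition above 25% in both replicates, a cutoff set 3 SD above the mean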). The conditions noted are these: OD615, 24 h, at 10 µM, stronger effect = higher value.
Assay [10] in a line: S. cerevisiae growth inhibition in restrictive medium, OD615, pilot screen, restrictive growth control, yeast lifespan reduction project (AID 706;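 active means growth inhibition above a set limit, 3 SD over mean compound inhibition, in both replicates, cut at about 43% in these data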;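 further: modified DeaD lifespan yeast strain shifted to restrictive glucose medium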). As to conditions: OD615, 48 h, at 10 µM, stronger effect = higher value.
Assay [11] can be described thus: doxorubicin toxicity protection in MRP-1 cells – H69AR cells, CellTiter-Glo, duplicate, MRP-1 activator project, pilot screen (AID 807;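 active means viability increase at or above a cutoff of the median across tested compounds plus 3 SD, cut at about 8.5% in these data, passing the limit was not always enough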;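 further: compound pretreatment 18-22 h then 72 h combined with doxorubicin; 0% = doxorubicin alone and 100% = vehicle without doxorubicin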). The conditions noted are these: H69AR viability with doxorubicin, CellTiter-Glo luminescence; at 10 µM; stronger effect = higher value.
Assay [12] can be described thus: viability of HCT116 without oncogenic beta-catenin – human colon tumor cells, pilot screen (AID 823;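 active means cell viability at or below a set limit in both duplicate runs, the limit being the all-compound median minus 4 SD, cut at about 23% in these data, passing the limit was not always enough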;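 further: 0% = wells killed by 20 µM Hyamine and 100% = untreated DMSO cell wells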). As to conditions: HCT116 beta-catenin knockout viability, CellTiter-Glo, 60 h; at 10 µM; stronger effect = lower value.
Assay [13] is described as follows: viability of PTEN-null HCT116 cells – cell-based, HCT116 clonal line, CellTiter-Glo, pilot screen (AID 824).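 Further: 0% = 20 µM Hyamine control and 100% = vehicle cell control.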 As to conditions: HCT116 PTEN-deleted viability, 60 h, at 10 µM, stronger effect = lower value.
Assay [14] can be described thus: RAM pathway blockade in budding yeast – dse1pr::URA3 reporter, 5-FOA selection, pilot screen (AID 869;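 active means inhibition over a set limit, the all-compound mean plus 3 SD, in both replicate runs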;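 further: 0% = DMSO wells with no growth and 100% = 10 µM 1-NA-PP1 with full growth; RAM network block rescues cells from 5-FOA so hits raise OD615 growth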). The conditions noted are these: S. cerevisiae dse1pr::URA3 5-FOA growth, OD615, 2 d; at 10 µM; stronger effect = higher value; strain carries analog-sensitive mutant Cbk1 kinase.
Assay [15] is described as follows: RAM signaling pathway blockade in yeast – S. cerevisiae, Pdr1DBD-CYC8 efflux-inhibited sensitized strain, primary screen (AID 1298;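 active means RAM network inhibition above 8.4% in each of two replicates, 3 SD over the compound average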;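 further: 0% = DMSO untreated cells without growth and 100% = 10 µM 1-NA-PP1 full growth; higher means more yeast growth rescued from 5-FOA killing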). The conditions noted are these: S. cerevisiae cbk1-as DSE1-URA3 strain, 5-FOA growth OD615, 2 d; at 50 µM; stronger effect = higher value.
Setting [16] is: H69AR cells + 2 uM doxorubicin, measured here: viability with 2 uM doxorubicin, stronger effect = lower value.
The mark [17] stands for this setting: H69AR cells, compound alone cytotoxicity.

Inconclusive results are not listed. Calls of active or inactive are those of the source.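 How the source made its calls, unless noted: active means viability at or below 27.92% in each of two runs, the all-compound median minus 4 SD; inconclusive means no clear call, values can overlap the other calls; inactive means the rest.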

Chain of Receptor tyrosine-protein kinase erbB-2 (Homo sapiens) (P04626 whole entry, looked up): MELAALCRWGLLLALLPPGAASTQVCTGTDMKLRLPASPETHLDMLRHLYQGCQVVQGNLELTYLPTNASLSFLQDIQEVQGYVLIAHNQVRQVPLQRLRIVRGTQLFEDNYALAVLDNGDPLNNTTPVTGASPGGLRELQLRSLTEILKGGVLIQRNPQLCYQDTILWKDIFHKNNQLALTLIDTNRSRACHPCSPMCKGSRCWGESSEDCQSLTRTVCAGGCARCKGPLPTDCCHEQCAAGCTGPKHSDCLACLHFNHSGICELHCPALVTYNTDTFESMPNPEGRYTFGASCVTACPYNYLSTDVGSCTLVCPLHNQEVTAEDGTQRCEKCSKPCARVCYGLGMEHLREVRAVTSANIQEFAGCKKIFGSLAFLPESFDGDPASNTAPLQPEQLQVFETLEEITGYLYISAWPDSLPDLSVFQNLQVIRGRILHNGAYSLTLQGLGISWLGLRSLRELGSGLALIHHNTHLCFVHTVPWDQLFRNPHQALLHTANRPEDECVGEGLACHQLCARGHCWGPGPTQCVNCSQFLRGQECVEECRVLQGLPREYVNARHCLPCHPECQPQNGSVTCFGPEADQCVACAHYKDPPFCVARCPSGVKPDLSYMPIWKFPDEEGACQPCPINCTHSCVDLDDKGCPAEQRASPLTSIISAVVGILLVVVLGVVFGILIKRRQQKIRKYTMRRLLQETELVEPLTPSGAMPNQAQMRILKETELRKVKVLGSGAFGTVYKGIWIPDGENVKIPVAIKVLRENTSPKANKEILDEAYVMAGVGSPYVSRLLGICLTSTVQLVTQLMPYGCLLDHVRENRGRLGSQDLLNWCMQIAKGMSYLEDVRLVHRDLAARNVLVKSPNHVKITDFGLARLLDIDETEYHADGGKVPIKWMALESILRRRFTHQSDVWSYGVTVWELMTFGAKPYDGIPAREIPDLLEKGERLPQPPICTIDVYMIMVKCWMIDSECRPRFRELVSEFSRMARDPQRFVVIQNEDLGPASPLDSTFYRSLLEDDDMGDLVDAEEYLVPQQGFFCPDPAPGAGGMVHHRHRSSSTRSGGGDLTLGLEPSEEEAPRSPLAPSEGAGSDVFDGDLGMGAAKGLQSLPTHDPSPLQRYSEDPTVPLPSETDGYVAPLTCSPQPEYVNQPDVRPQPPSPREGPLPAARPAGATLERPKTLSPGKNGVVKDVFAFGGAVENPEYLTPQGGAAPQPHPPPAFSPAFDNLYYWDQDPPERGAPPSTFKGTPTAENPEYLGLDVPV

What is called viability is a read-out of living cells in per cent, often relative to untreated cells. For orientation: inhibition means the drop in the measured response relative to a control, in per cent. In the case of `O=C(Cn1ncc2c1-c1ccccc1OC2)Nc1ccc(Cl)cn1`, the viability was 91.5% in assay [1]; 91.5% (inactive) in assay [3]; 80.1% (inactive) in assay [4]; 99.3% (inactive) in assay [5]; 91.5% in [6] (setting [16]); 99.3% in assay [6] (setting [17]). For the same molecule, the figures for the viability in assay [12] and in assay [13] were 95.9% (inactive) and 95.1% (inactive), respectively. The Her2 level in assay [2] was 95% (inactive). The differential viability (reversal) in assay [6] (H69AR cells + 2 uM doxorubicin) was 7.75% (inactive). Also, the values for the inhibition in [7], in assay [8] and in assay [14] were -0.26% (inactive), -5.5% (inactive) and 4.09% (inactive), respectively. Moreover, the growth inhibition in [9] is 1.63% (inactive); in assay [10], 0.96% (inactive). Also, in assay [11], the viability increase is -3.35% (inactive). For the same molecule, the RAM network inhibition in assay [15] is 0.83% (inactive).
As to `CCOC(=O)c1ccc(NC(=O)CC2SC(=NC)N(C)C2=O)cc1` (stereo not given), the viability is 107% in assay [1]; 107% (inactive) in assay [3]; 110% (inactive) in assay [4]; 105% (inactive) in [5]; 88.7% in assay [6] (setting [16]); 105% in [6] (setting [17]). In addition, the viability in assay [12] was 101% (inactive); in [13], 97.8% (inactive). Also, the Her2 level in [2] was 88.5% (inactive). The differential viability (reversal) in assay [6] (H69AR cells + 2 uM doxorubicin) was 16.6% (inactive). Besides, the inhibition in assay [7] was -3.03% (inactive); in assay [8] it was -1.9% (inactive); in [14], 2.03% (inactive). In addition, the growth inhibition is 6.34% (inactive) in assay [9] and 11.4% (inactive) in assay [10]. Also, in [11], the viability increase was -0.46% (inactive). In [15], the RAM network inhibition is 2.16% (inactive).
Turning to `COCCOC(=O)C1=C(C)OC(N)=C(C#N)C1c1ccc2c(c1)OCO2` (stereo not given), the viability in assay [1] is 98%; in [3], 98% (inactive); in [4], 93.7% (inactive); in [5], 84.8% (inactive); in assay [6] (setting [16]), 79.8%; in assay [6] (setting [17]) it was 84.8%. For the same molecule, the viability in assay [12] was 106% (inactive); in assay [13], 105% (inactive). Further, the Her2 level in [2] was 91.5% (inactive). For the same molecule, in [6] (H69AR cells + 2 uM doxorubicin), the differential viability (reversal) is 4.96% (inactive). For the same molecule, the inhibition in [7] is -3.12% (inactive); in assay [8] it was -7.5% (inactive); in [14] it was 0.465% (inactive). The growth inhibition was 2.33% (inactive) in assay [9] and -2.95% (inactive) in [10]. Also, in [11], the viability increase was -1.47% (inactive). The RAM network inhibition in assay [15] was 3.07% (inactive).
In the case of `Cn1nnc2cc(C(=O)N3CCCCCC3)ccc21`, the viability in assay [1] was 81.5%; in assay [3] it was 81.5% (inactive); in assay [4], 81.7% (inactive); in assay [5] it was 105% (inactive); in [6] (setting [16]) it was 94.3%; in [6] (setting [17]) it was 105%. In addition, the figures for the viability in assay [12] and in assay [13] were 109% (inactive) and 96% (inactive), respectively. The Her2 level in assay [2] is 99.5% (inactive). Moreover, in assay [6] (H69AR cells + 2 uM doxorubicin), the differential viability (reversal) is 10.6% (inactive). For the same molecule, the figures for the inhibition in assay [7], in assay [8] and in [14] were -4.73% (inactive), -6.23% (inactive) and 0.345% (inactive), respectively. Moreover, the growth inhibition is -10.5% (inactive) in assay [9] and -19.7% (inactive) in assay [10]. The viability increase in [11] is -0.53% (inactive). Further, in [15], the RAM network inhibition is 1.87% (inactive).
For `CC(=O)NC(C)C(=O)OCC(=O)Nc1ccc(Br)cc1` (stereo not given), the viability in [1] is 95%; in assay [3], 95% (inactive); in [4], 93.9% (inactive); in assay [5], 94.5% (inactive); in assay [6] (setting [16]), 89.7%; in assay [6] (setting [17]), 94.5%. Besides, the viability in assay [12] was 99.7% (inactive); in assay [13] it was 100% (inactive). Also, the Her2 level in assay [2] was 80.5% (inactive). Moreover, the differential viability (reversal) in [6] (H69AR cells + 2 uM doxorubicin) is 4.86% (inactive). In addition, the values for the inhibition in [7], in assay [8] and in assay [14] were 0.13% (inactive), -4.17% (inactive) and 2.33% (inactive), respectively. Also, the growth inhibition in [9] is -14.2% (inactive); in [10], -18.7% (inactive). The viability increase in assay [11] was 0.09% (inactive). In addition, the RAM network inhibition in [15] is 1.92% (inactive).
